Screening data from PubChem BioAssay.
PostGolgi yeast: growth inhibition of a yeast mutant, post-Golgi transport screen; hit rate 0.9% among 98,000; inhibition, % at 10 µM; post-Golgi transport phenotypic cell assay; AID 739;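 further: yeast cells grown in 1536-well plates; yeast grown about 18 h at 30C before absorbance read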
PostGolgi ctrl: inhibits growth of the yeast control strain. efflux-deficient yeast background strain, growth absorbance A615, 16 h. inhibition, % at 10 µM. hit rate 5% among 98,000. AID 738
CYP2C9 inhib: blocks human cytochrome P450 2C9. P11712. CYP2C9 Supersomes, luciferin-H conversion, luminescence. inhibition, % at 5 µM. hit rate 20% among 96,000. AID 777;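 active means blocking of liver enzyme CYP2C9 beyond about 50% at 5 µM, limit read from the data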
CYP2C19 activ: activators of human cytochrome P450 2C19 | P33261 | recombinant CYP2C19, luciferin-H EGE luminescence; hits give high values; 0 = fully inhibited enzyme, 1 = untreated enzyme | activation factor at 5 µM | 96,000 tested, under 10 active | AID 1025;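 active means activation factor of at least 2 at 5 µM in the primary screen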;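 further: 0 = wells with 2.5 mM tranylcypromine and 1 = vehicle-only wells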
Target sequence (P33261 whole entry, looked up): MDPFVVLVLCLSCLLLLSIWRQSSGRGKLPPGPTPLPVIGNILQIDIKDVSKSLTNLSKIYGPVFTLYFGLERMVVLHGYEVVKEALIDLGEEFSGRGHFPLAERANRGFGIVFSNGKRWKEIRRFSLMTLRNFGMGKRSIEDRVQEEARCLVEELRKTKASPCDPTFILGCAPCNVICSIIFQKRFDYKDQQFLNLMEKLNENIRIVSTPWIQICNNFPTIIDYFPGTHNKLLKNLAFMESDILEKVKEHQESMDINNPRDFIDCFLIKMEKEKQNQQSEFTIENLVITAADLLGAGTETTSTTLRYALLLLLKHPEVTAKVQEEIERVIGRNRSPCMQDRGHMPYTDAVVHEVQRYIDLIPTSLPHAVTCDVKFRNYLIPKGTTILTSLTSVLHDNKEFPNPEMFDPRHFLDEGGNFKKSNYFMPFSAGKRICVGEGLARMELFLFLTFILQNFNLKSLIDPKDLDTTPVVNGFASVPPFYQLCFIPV
CYP2C9 act: increases human cytochrome P450 2C9 activity. activation factor at 5 µM. P11712. AID 1024. recombinant CYP2C9, luciferin-H conversion, luminescence; hits give high values; factor 1 = untreated enzyme, 0 = blocked. hit rate 1.4% among 96,000;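 active means activation factor of 2 or more for CYP2C9 at a 5 µM dose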;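 further: 0 = sulfaphenazole-blocked wells and 1 = vehicle-only wells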
CYP2C19 inhib: human CYP2C19 inhibition | CYP2C19 Supersomes, luciferin-H EGE luminescence, 30 min | inhibition, % at 5 µM | hit rate 21% among 96,000 | AID 778;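 active means CYP2C19 inhibition above a set limit at 5 µM in the primary screen, cut at about 50% in these data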;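 further: plate controls were negative control wells for no effect and 2.5 mM tranylcypromine positive control for full effect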
* hit, by the source's call; . = no result given. Compounds with a hit are over-represented: about 32% of the library has one in this group of screens. Unless noted, no stated cut-off is given here; in the data, active means inhibition above about 30%; inactive means the rest.

SMILES	PostGolgi yeast	PostGolgi ctrl	CYP2C9 inhib	CYP2C19 activ	CYP2C9 act	CYP2C19 inhib
Cn1c(=O)c2c(nc(SCc3ccccn3)n2C)n(C)c1=O	.	.	5	1	1	3
CCCN(CCO)Cc1cccc(Cl)c1	-3	3	-5	0.9	1	7
COc1ccc(C(=O)NCC(=O)n2nc(C)cc2C)cc1OC	2	16	-96	1.2	2*	-20
COc1ccc(CNC(=O)CCOc2ccc(C(C)(C)C)cc2)cc1	-8	13	41	0.9	0.6	14
CN(C)c1ccc(N=c2sc3ccccc3n2C)cc1	11	11	77*	0	0.2	98*
N#CC1=C(N)OC2=C(CN(Cc3ccccc3)C/C2=C\c2cccnc2)C1c1cccnc1 (configuration not stated)	2	5	41	1	0.6	3
CCCCC(CC)C(=O)Nc1ccccc1C(=O)NC(C)C (configuration not stated)	2	37*	41	0.9	0.6	10
CCC(Sc1nnnn1-c1ccccc1)C(=O)Nc1nc2ccccc2s1 (configuration not stated)	9	44*	.	.	.	.
O=c1oc2ccccc2n1CSC1=NCCS1	25	0	45	0.1	0.6	88*
CCOc1ccc(S(=O)(=O)NCc2ccccn2)cc1	-11	30*	-40	0.3	1.4	74*
CCn1c(SCc2nc(-c3ccccc3)no2)nnc1-c1cccs1	5	14	52*	0.5	0.5	51*
COCCn1nnnc1CN(CCCN1CCOCC1)Cc1cc2c(C)ccc(C)c2[nH]c1=O	-1	-3	4	1	1	2
Cc1ccc(C(=O)NCCCCNC(=O)c2ccc(C)o2)o1	2	-1	-11	1.2	1.1	-17
O=C1N(CC(=O)N2CCc3ccccc32)CCN1Cc1ccccc1Cl	3	0	-204	0.7	3*	25
CCc1nnc(NC(=O)CSc2ncnc3c2oc2ccccc23)s1	5	-5	77*	0.7	0.2	25
C=CCC(CC=C)(NC(=O)c1ccccc1)c1ccccc1	-8	24	19	0.5	0.8	45
O=C(Nc1ccccn1)C1(c2ccccc2)CCCC1	11	1	59*	0.2	0.4	81*
CCCN1C(=O)C(O)(C2CC(=O)CC(C)(C)O2)c2ccccc21 (configuration not stated)	-3	-2	-30	0.8	1.3	15
CC(NC(=O)Cn1c(=O)[nH]c2ccsc2c1=O)C12CC3CC(CC(C3)C1)C2 (configuration not stated)	-3	6	0	1.1	1	-7
CCOC(=O)N1CCN(S(=O)(=O)N(C)C)CC1	2	-5	-8	0.9	1.1	10
CCSc1nc(N2CCOCC2)c2c(c1C#N)CC(C)(C)N(C)C2	-3	2	87*	0.5	0.1	51*
CN(CCOc1ccccc1)c1ccc(S(=O)(=O)N2CCCCC2)cn1	-2	13	-24	0.8	1.2	24
CCCN1Cc2cccc(C(=O)Nc3cc(OC)cc(OC)c3)c2C1=O	-4	8	46	0.9	0.5	12
CCOC(=O)c1c(-c2ccc(C)o2)csc1NC(=O)CSc1nnnn1-c1ccccc1	5	7	96*	0.2	0	80*
Cc1oc2c(cc(NS(=O)(=O)c3ccc4c5c(cccc35)C(=O)N4)c3ccccc32)c1C(=O)OC(C)C	-3	17	89*	0.6	0.1	39
SMILES	PostGolgi yeast	PostGolgi ctrl	CYP2C9 inhib	CYP2C19 activ	CYP2C9 act	CYP2C19 inhib
COc1ccc(NC(=O)c2cc(CC(C)C)on2)cc1OC	0	10	-31	0.8	1.3	24
COC(=O)c1ccc(C)c(NC(=O)C2COc3ccccc3O2)c1 (configuration not stated)	-6	1	79*	0.2	0.2	78*
COC(=O)c1cc(=O)n(CCc2ccc(OC)cc2)c(=Nc2ccc(F)c(Cl)c2)s1	-1	12	56*	0.7	0.4	28
Cn1nc(-c2ccccc2)c(-c2nc(-c3cccc(C(F)(F)F)c3)no2)c1Cl	3	7	42	0.9	0.6	9
CCOC(=O)COc1ccc(S(=O)(=O)NCc2ccncc2)cc1	2	12	67*	0	0.3	98*
CC(C)(C)c1ccc(OCCNC(=O)c2ncn[nH]2)cc1	13	3	53*	0.2	0.5	75*
COc1ccc2c(c1)c(C(=O)CN1CCN(C(=O)c3ccco3)CC1)c(C)n2C	-4	1	3	0.4	1	57*
